Assay results reported in PubChem BioAssay AID652154 (Broad Institute, 2013).
About 4,200 (1.2%) of roughly 360,000 compounds were called active.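 Rule for the calls: active = mean replicate inhibition at least 60% with every replicate also reaching 60%; inconclusive = only one of the two criteria is met; inactive = mean below 60% and not all replicates reaching 60%.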 Shown is part of a subset that was picked to be rich in actives.

Assay: inhibitors of PAX8-driven TPO luciferase reporter, primary screen, RMG-I cells, single concentration (AID 652154);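 note: luciferase light reporting Pax8 driven TPO promoter activity; plate controls were median of neutral control wells for no effect and mitoxantrone controls for full effect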
Details: SteadyGlo, 24 h, at 12.6 µM, stronger effect = higher value
With `CN1C(=O)c2cc(NC(=O)c3ccc(F)cc3)ccc2OC[C@H]2O[C@H](CC(=O)N3CCOCC3)CC[C@@H]21` the inhibition was -0.681% (inactive). In the case of `Cc1onc(-c2ccccc2)c1C(=O)NNC(=S)NC(=O)c1ccc(F)cc1`, the inhibition is reported as 69.8% (active). With `C[C@@H]1CN([C@H](C)CO)C(=O)c2cc(NC(=O)Nc3ccc(F)cc3)ccc2O[C@@H](C)CCCCO[C@@H]1CN(C)CC1CCCCC1` the inhibition was 17% (inactive). In the case of `COc1ccccc1C#Cc1ccc([C@@H]2[C@H](CO)N3CCCCN(C(=O)C4CCCC4)C[C@@H]23)cc1`, the inhibition is reported as -8.82% (inactive). In the case of `C[C@H](O)C#Cc1ccc2c(c1)O[C@H](CN(C)C)[C@@H](C)CN([C@H](C)CO)S2(=O)=O`, the inhibition is reported as -9.29% (inactive). For `C#Cc1cc(N2CCN(C(=O)c3ccoc3)CC2)n2nc(-c3cccc(Cl)c3)cc2n1`, the inhibition was 107% (active). With `CCCC#Cc1ccc2c(c1)O[C@@H](CN(C)S(=O)(=O)c1cccc(OC)c1)[C@H](C)CN([C@@H](C)CO)S2(=O)=O` the inhibition was 60.4% (active). With `Cc1noc(C)c1NC(=O)N(C)C[C@H]1OCCCC[C@H](C)Oc2ccc(NC(=O)Nc3ccccc3)cc2C(=O)N([C@H](C)CO)C[C@@H]1C` the inhibition was 8.48% (inactive). In the case of `OC[C@@H]1CN(Cc2ccc(F)cc2)C[C@H](n2cnc3c(NC4CCCC4)ncnc32)O1`, the inhibition is reported as 3.85% (inactive). With `C[C@H]1CCCCO[C@H](CN(C)C(=O)NC2CCCCC2)[C@@H](C)CN([C@@H](C)CO)C(=O)c2cc(NC(=O)Nc3ccc4c(c3)OCO4)ccc2O1` the inhibition was 66.1% (active). In the case of `O=C(C[C@H]1CC[C@H]2[C@@H](COC[C@@H](O)CN2Cc2cccc(C(F)(F)F)c2)O1)NCc1ccncc1`, the inhibition is reported as -1.84% (inactive). In the case of `COc1cccc(C#Cc2ccc([C@@H]3[C@H](C#N)N[C@H]3CO)cc2)c1`, the inhibition is reported as -230% (inactive). With `Cc1noc(C)c1NC(=O)Nc1ccc2c(c1)C(=O)N([C@@H](C)CO)C[C@@H](C)[C@H](CN(C)C(=O)Nc1ccc(C(F)(F)F)cc1)OCCCC[C@@H](C)O2` the inhibition was -4.84% (inactive). With `O=S(=O)(Cc1ccccc1)N1CCCCN2[C@@H](CO)[C@@H](c3ccc(-c4ccc(F)cc4)cc3)[C@@H]2C1` the inhibition was 44.5% (inactive). With `C[C@H]1CN([C@@H](C)CO)S(=O)(=O)c2ccc(-c3cccc(C#N)c3)cc2O[C@H]1CN(C)C(=O)c1ccccc1` the inhibition was 15.6% (inactive). For `C[C@H](CO)N1C[C@H](C)[C@H](CN(C)C(=O)CCC(F)(F)F)OCCCC[C@H](C)Oc2ccc(NS(C)(=O)=O)cc2C1=O`, the inhibition was -0.897% (inactive). In the case of `O=C(C[C@@H]1CC[C@H]2[C@@H](COC[C@H](O)CN2Cc2ccc(F)cc2)O1)N1CCc2ccccc2C1`, the inhibition is reported as -7.32% (inactive). In the case of `Cc1ccc(C(=O)OC(C)CN2CCOCC2)cc1` (stereo not drawn), the inhibition is reported as -27.6% (inactive). For `C[C@@H]1CN([C@@H](C)CO)S(=O)(=O)c2ccc(/C=C/c3ccccc3)cc2O[C@H]1CN(C)Cc1cccnc1`, the inhibition was 68.6% (active). In the case of `CCCNC(=O)N1C[C@H]2[C@@H](c3ccccc31)[C@@H](CO)N2C(=O)NCCC`, the inhibition is reported as -23.2% (inactive). For `COc1cccc(S(=O)(=O)N2CCCCN3[C@H](C2)[C@@H](c2ccc(C4=CCCCC4)cc2)[C@@H]3CO)c1`, the inhibition was 12.7% (inactive). With `O=C(COC(=O)/C=C/c1cccc(Cl)c1)NCc1cccs1` the inhibition was 6.69% (inactive). For `C[C@H](CO)N1C[C@H](C)[C@@H](CN(C)Cc2ccccn2)Oc2ncc(-c3cccc(F)c3)cc2C1=O`, the inhibition was -0.625% (inactive). With `Cc1cc(C)n2nc(SCC(N)=O)nc2n1` the inhibition was -3.44% (inactive). In the case of `CCC(=O)Nc1ccc2c(c1)C(=O)N(C)C[C@H](OC)[C@H](C)CN(CCC(F)(F)F)[C@H](C)CO2`, the inhibition is reported as -9.12% (inactive). In the case of `C[C@@H]1CCCCO[C@H](CN(C)C(=O)Nc2ccc(C(F)(F)F)cc2)[C@H](C)CN([C@H](C)CO)C(=O)c2cc(NC(=O)Nc3ccc(C(F)(F)F)cc3)ccc2O1`, the inhibition is reported as 17.5% (inactive). With `C=CCn1c(C)cc(C2=NNC(=NCC)SC2)c1C` the inhibition was 107% (active). In the case of `COc1ccnc(Oc2ccccc2)c1-c1ncn[nH]1`, the inhibition is reported as 84.6% (active). For `O=C(NCc1nnnn1-c1ccc(Cl)cc1)c1ccc([N+](=O)[O-])o1`, the inhibition was 77.5% (active). With `CN(Cc1cccs1)C(=O)CN1C(=O)c2ccccc2S1(=O)=O` the inhibition was -105% (inactive). In the case of `C[C@@H]1CN([C@H](C)CO)C(=O)c2cc(NC(=O)C3CCCCC3)ccc2O[C@H]1CN(C)C(=O)Nc1ccccc1`, the inhibition is reported as 9.45% (inactive). With `C[C@@H]1CN([C@H](C)CO)C(=O)c2cc(NS(=O)(=O)c3cccs3)ccc2O[C@@H](C)CCCCO[C@@H]1CN(C)S(=O)(=O)c1ccc(Cl)cc1` the inhibition was 32.3% (inactive). For `O=C(OCC(=O)N1CCN(C(=O)c2ccco2)CC1)c1cccc(O)c1`, the inhibition was -23.5% (inactive). In the case of `C[C@@H]1CN([C@H](C)CO)C(=O)c2cc(NS(=O)(=O)c3ccccc3)ccc2O[C@@H](C)CCCCO[C@H]1CN(C)S(=O)(=O)c1ccc(Cl)cc1`, the inhibition is reported as 73.3% (active). For `O=C(CC1CC1)N[C@@H]1C[C@@H]2O[C@H](CO)CC[C@@H]2O[C@@H]1CCc1ccc(C#Cc2ccccc2)cc1`, the inhibition was -44% (inactive). With `O=C(c1ccncc1)N1CC(=O)N2[C@H](CO)[C@@H](c3ccc(-c4cccnc4)cc3)[C@H]2C1` the inhibition was 7.54% (inactive). With `O=C(C[C@@H]1CC[C@@H]2[C@H](COC[C@@H](O)CN2C(=O)c2ccccc2F)O1)N1CCOCC1` the inhibition was 5.42% (inactive). In the case of `N#Cc1cccc(-c2ccc([C@H]3[C@@H](CO)N4CCCCN(C(=O)Nc5ccccc5)C[C@H]34)cc2)c1`, the inhibition is reported as -12.5% (inactive). For `O=C(NCc1ccccc1Cl)[C@H]1[C@H](CO)[C@H]2Cn3c(cccc3=O)[C@H]2N1C(=O)C1CCC1`, the inhibition was -12.8% (inactive). In the case of `COc1cccc(S(=O)(=O)N[C@@H]2CC[C@H](CCNC(=O)Cc3ccncc3)O[C@@H]2CO)c1`, the inhibition is reported as -23.7% (inactive). In the case of `CC(C)NC(=O)N1CCCCN2[C@@H](CO)[C@@H](c3ccc(C#Cc4ccccc4)cc3)[C@@H]2C1`, the inhibition is reported as 1.5% (inactive). In the case of `CS(=O)(=O)N1CC(=O)N2[C@@H](CO)[C@@H](c3ccc(C#CCC4CCCC4)cc3)[C@@H]2C1`, the inhibition is reported as 0.153% (inactive). For `O=C(C1CCC1)N1CCCCN2[C@H](CO)[C@H](c3ccc(-c4cccc(F)c4)cc3)[C@@H]2C1`, the inhibition was -30.2% (inactive). For `O=C(N/N=C/c1ccccc1O)/C(=C/c1ccccc1)CCO`, the inhibition was 8.09% (inactive). With `CCCCC(=O)NC(c1ccc(OC)c(OC)c1)c1ccc2cccnc2c1O` (stereo not drawn) the inhibition was 78.7% (active). In the case of `C[C@@H](NC(=O)C[C@H]1C=C[C@@H](NC(=O)CN2CCOCC2)[C@@H](CO)O1)c1ccccc1`, the inhibition is reported as -7.59% (inactive). For `CN1CCN(CCCNC(=O)c2ccc(/C=C3\Oc4ccccc4N(Cc4ccc(Cl)cc4)C3=O)cc2)CC1`, the inhibition was 100% (active). For `CCN1[C@@H]2c3cccc(=O)n3C[C@H]1[C@H](CO)[C@H]2C(=O)NC1Cc2ccccc2C1`, the inhibition was -4.92% (inactive).
